Bioassay records: PubChem BioAssay, National Center for Advancing Translational Sciences (NCATS)
DRD3 antagonist = qHTS of D3 Dopamine Receptor Antagonist: qHTS. max response, negative = inhibition, %. D3R cells, DiscoveRx beta-arrestin luminescence, antagonist mode; stronger effect = lower value. 2.5% of 360,000 active; in the data active = max response below about -50%; inconclusive = no clear call, values can overlap the other calls
Target sequence (P35462 whole entry, looked up): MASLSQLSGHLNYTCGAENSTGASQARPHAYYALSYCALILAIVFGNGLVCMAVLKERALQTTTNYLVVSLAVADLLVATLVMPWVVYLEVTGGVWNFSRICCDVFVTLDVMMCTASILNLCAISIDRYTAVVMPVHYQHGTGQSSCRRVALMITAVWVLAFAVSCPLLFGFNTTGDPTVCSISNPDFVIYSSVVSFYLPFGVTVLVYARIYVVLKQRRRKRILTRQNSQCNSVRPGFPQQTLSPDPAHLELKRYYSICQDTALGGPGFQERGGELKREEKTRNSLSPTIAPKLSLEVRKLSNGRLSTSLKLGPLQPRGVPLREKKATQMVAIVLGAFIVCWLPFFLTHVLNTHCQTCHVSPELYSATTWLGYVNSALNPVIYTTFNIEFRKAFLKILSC
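Cells plated overnight at 1500 cells/well, then exposed to library compounds with dopamine controls for 90 minutes at 37 degrees C. DiscoveRx reagent added for 30–60 minutes at room temperature; luminescence read, quantitative HTS format.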
D1 agonist = Allosteric Agonists of the Human D1 Dopamine Receptor: qHTS; 1% of 360,000 active; HEK293 T-REx D1 cells, calcium flux, agonist mode; AID 504660, 2011; activation, % at 2 µM; D(1A) dopamine receptor (Homo sapiens), P21728; in the data active = activation above about 30%
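Agonism was scored from calcium flux recorded over 180 s (1 read/s) after pintool compound addition, following a 10-cycle baseline. Cells were inducible force-coupled HEK293 TREx D1, plated overnight at 30 C and loaded with no-wash calcium dye.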
D1 antag = Antagonist of Human D 1 Dopamine Receptor: qHTS. D(1A) dopamine receptor (Homo sapiens), P21728. HEK293 TREx D1 cells, calcium flux, dopamine EC80; stronger effect = lower value. activity change, negative = inhibition, % at 10 µM. 3.2% of 360,000 active; in the data active = activity change below about -30%
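Inducible Hek293 Trex D1 cells (tetracycline, overnight, 30 C). Calcium dye 30–90 min RT. Antagonist mode: EC80 dopamine added after 180 s compound read.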
D1 PAM = Potentiators of Human D1 Dopamine Receptor: qHTS. D(1A) dopamine receptor (Homo sapiens), P21728. HEK293 TREx D1 cells, calcium flux, dopamine EC20 potentiation. potentiation, % at 10 µM. 0.036% of 360,000 active; in the data active = potentiation above about 30%
DRD3 agonist = qHTS of D3 Dopamine Receptor Agonist: qHTS | 0.58% of 410,000 active | max activation, % | AID 652048, 2013 | D3R DiscoveRx beta-arrestin cells, luminescence, 90 min; in the data active = max activation above about 30%
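Agonist-mode cell screen: cells plated at 1500/well and incubated overnight at 37 °C, then exposed to library compounds for 90 min at 37 °C. Detection reagent was added for 30–60 min at room temperature, and luminescence was read.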
Hits are given with their value; – = inactive; ? = inconclusive; · = not tested or not shown; ! = a repeat was not active. Compounds with a hit are over-represented: about 6% of the library has one in this group of screens.

SMILES	DRD3 antagonist	D1 agonist	D1 antag	D1 PAM	DRD3 agonist
COc1ccc(CCC(=O)NCCc2ccc(OC)c(OC)c2)cc1	–	–	–	–	–
Cc1ccc(NC(=O)N(CCCN2CCOCC2)Cc2cccs2)cc1C	-68	–	–	·	–
Cc1cc(/C=C(\C#N)C(=O)NCc2ccco2)c(C)n1-c1cccnc1	–	–	–	–	–
COc1ccc(NC(=O)CSc2nc3ccccc3c(=O)n2CCCN2CCOCC2)c(OC)c1	–	–	-33	–	–
Cc1ccc(CN2CCC(CNc3ncnc4onc(-c5ccc(F)cc5)c34)CC2)cc1	·	–	–	–	–
COc1ccc(Cn2cc(S(=O)(=O)c3ccc(Cl)cc3)c(=O)c3cc4c(cc32)OCO4)cc1	·	–	-41.8	–	–
CCN1CCN(C(=O)/C=C/c2ccc(C(C)C)cc2)CC1	?	·	·	·	–
COc1ccc(-c2nnc(SCC(=O)NCc3ccccc3)nc2-c2ccc(OC)c(OC)c2)cc1OC	·	–	–	–	–
O=C(c1ccc(F)cc1)C1CCN(C(=O)c2ccc(Cl)cc2)CC1	–	·	·	·	–
CN(C)CCNC(=O)c1cccc(-c2cc(NC=O)c3ncc(-c4cccc(C(F)(F)F)c4)n3c2)c1	-52.1	·	·	·	–
Cc1c(C(=O)NCc2cccc(Cl)c2)sc2nc3n(c(=O)c12)CCCC3	·	32	–	–	–
COc1ccccc1CNc1cc(-c2ccccc2)nc2nncn12	·	–	–	–	–
Cc1cc2c(s1)c1cnn(Cc3c(Cl)ccc(C)c3F)c(=O)c1n2C	·	–	–	–	·
O=[N+]([O-])c1ccc(S(=O)(=O)NCc2nc3cccnc3n2Cc2ccccc2Cl)cc1	·	–	–	–	–
O=C(Nc1ccccc1)Nc1ccc2nnsc2c1	–	33	–	–	–
COC(=O)[C@H]1[C@H]2C[C@@H]3c4[nH]c5cc(OC)ccc5c4CCN3C[C@H]2C[C@H](OC)[C@@H]1OC	·	·	·	·	–
COc1ccc(CCNC(=O)CCc2c(C)nc3cc(-c4cccc(F)c4)nn3c2C)cc1OC	·	–	-34	–	–
CN(CCOc1ccc(Cl)cc1)C(=O)c1cccc(S(=O)(=O)N2CCN(c3ccc(F)cc3)CC2)c1	–	·	·	·	–
Cc1ccc(Oc2nccc(-c3ccc(Cl)cc3)n2)cc1	–	–	-30	–	–
CCC(C)NC(=O)Cn1c(=O)n(Cc2ccc(C(=O)NCc3ccc(C)cc3)cc2)c(=O)c2ccccc21 (centres undefined)	·	–	–	–	–
CN(C)CCCC1(c2ccc(F)cc2)OCc2cc(C#N)ccc21 (centres undefined)	-59	–	-52!	–	–
CCCn1ccc2c(OCC(=O)NCc3ccccc3Cl)cccc2c1=O	·	–	·	–	–
CCOC(=O)c1noc2ncn(CC(=O)Nc3ccccc3OC)c(=O)c12	·	–	–	–	–
COc1cc(/C=C2\SC(c3ccc(C)cc3)=NC2=O)cc(OC)c1O	-54	–	–	–	–
CCc1nc2nc(C)c(NS(=O)(=O)c3ccc(C)cc3)c(=O)n2[nH]1	·	–	–	–	–
SMILES	DRD3 antagonist	D1 agonist	D1 antag	D1 PAM	DRD3 agonist
O=C(O)c1ccc(Cn2ccc3ccccc32)o1	–	–	-36.3	–	–
CCNC(=O)NC(=O)c1csc([N+](=O)[O-])c1	–	–	–	–	–
CCn1cc2nc(SCc3cccc(C(F)(F)F)c3)n(Cc3ccc(OC)cc3)c(=O)c2n1	·	–	–	–	–
CC(=O)c1cccc(-c2ccnc3c2CC(C(=O)NCc2ccco2)O3)c1 (centres undefined)	-70	·	·	·	–
CCN1C(=O)C(Cc2nc3ccccc3c(=O)n2-c2ccccc2)c2ccccc21 (centres undefined)	–	–	-54	–	–
COCc1cccc(-c2csc(C(C)(O)c3cccc(F)c3)n2)c1 (centres undefined)	-90	·	·	·	–
COc1cccc(Nc2c(Nc3cccc(OC)c3)c(=O)c2=O)c1	-68	–	–	–	–
CC(=O)Nc1ccc(NC(=O)c2cccc(C(=O)OC(C)C)n2)cc1	–	–	–	–	–
O=C(CNC(=O)c1ccc(Cl)cc1)c1ccc(Cl)cc1	–	–	–	–	–
CCOC(=O)C1CCN(CCC(=O)Nc2ccc(Br)cc2)CC1	–	–	–	–	–
Cc1cc(NC(=O)Nc2cc(Cl)ccc2C)no1	–	35	–	–	–
